Some test systems named below: SK-MEL-2 melanoma; EKVX NSCLC; SN12C renal; UO-31 renal; TK-10 renal; ACHN renal; CAKI-1 renal; A498 renal; CCRF-CEM leukemia; SR leukemia; RPMI-8226 leukemia; OVCAR-8 ovarian; OVCAR-5 ovarian; OVCAR-4 ovarian; SK-OV-3 ovarian; IGROV1 ovarian; OVCAR-3 ovarian; HS 578T breast; NCI/ADR-RES ovarian.
Common to all, as to assay: NCI-60 one-dose screen, 48 h (100 = growth as untreated, 0 = no growth, -100 = all killed)
Holding throughout (conditions): 10 µM unless noted

The panel holds about 83,000 compounds, 20% with a hit somewhere; the sample as a whole holds those more often.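 The endpoint reported here, percent growth, reads 100 for growth as untreated, 0 for no net growth and -100 for all cells dead.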 A number with no mark means an inactive call. The source made the active and inactive calls. How the source made its calls: active means growth percent below 10; inactive means the rest.

Take `COC(=O)[C@]12CC[C@@H](C)[C@H](C)[C@@H]1C1=CC[C@@H]3[C@@]4(C)C(C=O)=C[C@@](C)(COC(=O)c5ccco5)C4=CC[C@@]3(C)[C@]1(C)CC2`: the growth in the experiment with SK-MEL-2 melanoma was -42.1% (active); in the experiment on EKVX NSCLC, 11%; with SN12C renal, 17.1%; with UO-31 renal, -55.3% (active); in the experiment with TK-10 renal, 6.65% (active); with ACHN renal it was -33.9% (active). Also, the growth in the experiment on CAKI-1 renal was 14.3%; with A498 renal it was 22.2%; in the experiment with CCRF-CEM leukemia it was 4.27% (active); with SR leukemia, -8.74% (active); in the experiment with RPMI-8226 leukemia it was 4.82% (active); with OVCAR-8 ovarian, 19.6%. In addition, the growth with OVCAR-5 ovarian is 8.46% (active); in the experiment on OVCAR-4 ovarian, 18.6%; with SK-OV-3 ovarian it was 27.8%; with IGROV1 ovarian, 26.5%; in the experiment on OVCAR-3 ovarian it was -92.6% (active); in the experiment with HS 578T breast it was 3.14% (active). Also, the growth with NCI/ADR-RES ovarian is 23.7%.
In the case of `Cc1cc(Cl)nc(NCc2cc(Nc3ccnc4cc(Cl)ccc34)ccc2F)n1`, the growth with SK-MEL-2 melanoma is 77.1%; in the experiment on EKVX NSCLC, 68.1%; in the experiment on SN12C renal it was 52.8%; in the experiment on UO-31 renal it was 44%; with TK-10 renal, 67.1%; in the experiment with ACHN renal it was 76.1%. The growth with CAKI-1 renal was 75.3%; with A498 renal, 63.3%; with CCRF-CEM leukemia, 28.9%; in the experiment with SR leukemia, -7.84% (active); in the experiment on RPMI-8226 leukemia, 33.1%; in the experiment with OVCAR-8 ovarian, 50.6%. For the same compound, the growth with OVCAR-5 ovarian is 107%; with OVCAR-4 ovarian, 9.24% (active); in the experiment with SK-OV-3 ovarian, 85.1%; in the experiment on IGROV1 ovarian, 64.7%; with OVCAR-3 ovarian it was 53.4%; in the experiment on HS 578T breast, 66.7%. Besides, the growth with NCI/ADR-RES ovarian is 50.3%.
Regarding `O=C(Nc1cccc(C(F)(F)F)c1)Nc1cccc(C(F)(F)F)c1`, the growth in the experiment with SK-MEL-2 melanoma was -28.5% (active); in the experiment on EKVX NSCLC, 13.8%; with SN12C renal it was 2.57% (active); in the experiment on UO-31 renal, 4.46% (active); in the experiment with TK-10 renal it was -0.607% (active); with ACHN renal it was 5.92% (active). The growth with CAKI-1 renal is 16.4%; in the experiment on A498 renal, -18.2% (active); with CCRF-CEM leukemia it was 2.44% (active); with SR leukemia, -22.6% (active); in the experiment on RPMI-8226 leukemia, -10.5% (active); with OVCAR-8 ovarian, 4.98% (active). The growth in the experiment with OVCAR-5 ovarian was 25.3%; in the experiment with OVCAR-4 ovarian it was 23.9%; with SK-OV-3 ovarian, -15.3% (active); in the experiment on IGROV1 ovarian, 26.8%; with OVCAR-3 ovarian it was 14.4%; with HS 578T breast it was 8.56% (active). For the same compound, the growth with NCI/ADR-RES ovarian is 7.46% (active).
As to `COc1cc(-c2nc(N3CCN(C)CC3)c3ccccc3n2)cc(OC)c1OC`, the growth was 81.2% in the experiment with SK-MEL-2 melanoma; 67.2% in the experiment on EKVX NSCLC; 82.6% in the experiment with SN12C renal; 45% with UO-31 renal; 94.1% in the experiment on TK-10 renal; 47.5% in the experiment on ACHN renal. The growth in the experiment on CAKI-1 renal was 50.3%; in the experiment with A498 renal, 21.6%; in the experiment with CCRF-CEM leukemia, 99.3%; with SR leukemia it was 48.9%; with RPMI-8226 leukemia it was 71.2%; in the experiment on OVCAR-8 ovarian it was 75.7%. Besides, the growth in the experiment on OVCAR-5 ovarian is 88.5%; in the experiment on OVCAR-4 ovarian it was 55.9%; in the experiment with SK-OV-3 ovarian, 68.4%; in the experiment on IGROV1 ovarian it was 62.5%; with HS 578T breast, 41.1%; in the experiment on NCI/ADR-RES ovarian, 10.3%.
For the compound `O=C(Nc1cccc(Oc2nnc(Cl)c3ccccc23)c1)Nc1ccc(Cl)c(C(F)(F)F)c1`, the growth in the experiment with SK-MEL-2 melanoma is -72.1% (active); in the experiment with EKVX NSCLC it was -6.74% (active); in the experiment with SN12C renal, -71.9% (active); in the experiment with UO-31 renal, -28.4% (active); in the experiment with TK-10 renal it was -51.5% (active); in the experiment with ACHN renal, -8.47% (active). Further, the growth in the experiment with CAKI-1 renal is 11.7%; in the experiment on A498 renal, -82.7% (active); in the experiment on CCRF-CEM leukemia, -5.44% (active); in the experiment with SR leukemia, -23.8% (active); in the experiment with RPMI-8226 leukemia it was -15.9% (active); with OVCAR-8 ovarian, -16.8% (active). The growth in the experiment with OVCAR-5 ovarian was -7.38% (active); in the experiment with OVCAR-4 ovarian it was 2% (active); with SK-OV-3 ovarian it was -44.1% (active); in the experiment on IGROV1 ovarian, -16.8% (active); with OVCAR-3 ovarian, -41.9% (active); in the experiment with HS 578T breast it was -17.2% (active). The growth with NCI/ADR-RES ovarian was -28.2% (active).
